# Laboratory results published in PubChem BioAssay AID1159506 (National Center for Advancing Translational Sciences (NCATS), 2015).
# Over roughly 59,000 sequences, the read-out has its median near -0.00055; the lowest 2% begin near -2. The entries come from a sample that favours the lowest values as a whole.
# Test: Identification of proteins required for the processing of the EWS-FLI1 nascent transcript;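 also: robust z of luciferase light less the median z of siRNAs with the same seed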
# Settings: TC32 Ewing sarcoma NR0B1-luc vs CMV-luc (EWS-FLI1 target promoter against control promoter), 48 h; screened at 20 nM (by protocol)
# Experimental: Ewing sarcoma (ES) cells depend on the EWS-FLI1 fusion transcription factor for cell survival. Using an assay of EWS-FLI1 activity and genome-wide siRNA screening we have identified proteins required for the processing of the EWS-FLI1 nascent transcript. Parallel genome-wide siRNA-mediated RNAi screens were conducted in Ewing sarcoma TC32 cell lines expressing a luciferase (luc) reporter protein driven by either the promoter of the EWS-FLI1 target gene NR0B1 (TC32-NR0B1-luc) or the CMV promoter (TC32-CMV-luc). Luciferase activity was assessed 48 hours post siRNA-transfection.
# Twenty microl of serum-free media containing Lipofectamine RNAiMax (0.05 microl) was added to wells containing siRNA (0.8 pmol). Lipid and siRNA were allowed to complex for 45 min at ambient temperature before addition of 600 cells in RPMI-1640, 20% FBS to yield final transfection mixtures containing 20 nM siRNA in RPMI-1640, 10% FBS. Luciferase expression was measured using OneGlo (Promega, Madison, WI). The genome-wide screening campaign was conducted using Ambion's human genome library version 4.1 (Ambion, Austin TX). This library targets approximately 21000 human genes, three siRNAs per gene. Each siRNA is arrayed in an individual well of a 384-well plate. Parallel transfections were conducted in TC32-NR0B1-luc and TC32-CMV-luc cell lines and luciferase expression (OneGlo, Promega) was assayed 48 h later on a PerkinElmer Envision 2104 Multilabel plate reader (PerkinElmer, Waltham, MA). Qiagen's AllStars Negative control was incorporated on all screening plates for normalization (16 wells per plate). Qiagen, Germantown, MDsiGL4 was incorporated as a positive transfection control (16 wells per plate) on all plates. […] The raw luciferase data for the NR0B1- and CMV-luc screens were normalized and z-score-MAD transformed using standard methods (Chung et al., 2008). The miRNA-like seed sequence of every siRNA was determined and the median z-score for all siRNA sequences with the same seed sequence was calculated. This z-score was subtracted from the z-score associated with each siRNA with that seed sequence to generate a seed-adjusted z-score value (Z) that was used when the results for the three siRNAs corresponding to each gene were compared (Marine et al., 2012)
row,Sequence,seed-corrected z-score
1,UCACUGAUUCUAGAUGAUG against SPIN3,-0.422
2,UUUGAUUCCAUGUAGCUGU against MTCP1,0.871
3,UUGGACAAAAGAUAAGAGC against SNRNP40,-0.258
4,UGUACUUUAAUAGAGAUAC against MRPS10,-0.197
5,UAACAUCUUGGAGCACUAC against CCDC54,-0.239
6,AUUCGGGAUAUAUAGAUUG against LIN7C,0.308
7,AGAGUUUCUGGUAUAGACC against TAS2R38,-2.98
8,AAUGUGGUUGAGCUGAUCC against MAPK3,-2.13
9,UUCACUCUCAAACUGGUCC against CNOT3,-0.499
10,UUUGUCUCUGCGGAGGUUC against EIF3D,-0.479
11,UGCCGUCUUACUCUUUGCG against C19orf53,-0.415
12,UACUCUCACAGCUUGCACC against KCTD18,-0.258
13,AUCCGUACGCCUCCGAUUC against PCSK4,-0.594
14,UAAGUAACCCAAGUAUUGC against C2orf69,0.361
15,UCAAGCUUCACUUUCUUCC against DNAJC17,1.06
16,UCAUCGCCUAUGUCGAUGC against ABCC11,0.255
17,AAACGGUCCAGGUAAUUCA against CCND2,-1.57
18,UAGGAUUACAGCAAUCAUC against 11-Mar,0.0159
19,UUUGCGAAACUCCAAGUCC against LMNB1,-0.159
20,UUUACGAAGUUUUUGAUAG against EML1,-0.287
21,UAUAGGCCUGCUGAGAUCG against GALT,0.826
22,UCAUCUACGAUAUUCAUGA against ADAMTS14,-0.269
23,AAAGUUGCUAUGAAGCGAG against PSMA8,-2.62

row,Sequence,seed-corrected z-score
1,UUUUCUGCAGCUUUAAGGG against IL17C,1.34
2,UAUUAGCACAGUGUAAGGC against PDE10A,-0.276
3,UUCGUAUUAAGAACUGCAG against PSMD1,-2.79
4,UUGUAUUCCACAGAAGUAA against SLC25A41,0.115
5,UUCGUUAAGCAAACACUCG against ADAMTS9,0.367
6,UUCAGUUCGUAAUCUCUCU against FLOT1,0.706
7,AUCCCUUCAAUGGCCAUCC against ECHDC2,-0.995
8,UGAUCUUGAACUGCACCAC against SUMO3,-0.708
9,UCUUGUCUACUAUCACUGC against PRR13,1.15
10,UAAAGAUUACCUGAGACCG against FBXO36,0.489
11,UAAGGUUCGGAUAUGGGUA against C9orf24,-0.108
12,UACCCAUCAAAGCAAUCGC against LTBP1,-0.403
13,UCCGCAGUUCCUUAAGUGG against LOC401589,0.0579
14,UUUGGUGCUUAGUUUGUUC against LOC642262,-2.38
15,UUGUCUAAUGGUAAAGUGC against LDB2,-0.144
16,GAUGGAGGUGCCAUGGUUG against ZSWIM3,-0.304
17,AUGGCUUCAACAAGCAUCU against HGH1,-0.109
18,UAGUGCUUAUCCUAGAAUC against KLK8,0.915
19,UAGAUGUUGACGCCCAUGG against MRPL54,0.63
20,AAGAUAGUCAAGCAUGUGC against ELMO3,0.733
21,UGAUGUCCAACACCAGUCC against ADCY3,1.37
22,UAUUACUCAGCAGCUUUGC against TIPIN,-0.378
23,UUGAGAGUAGAGACUGAGC against MKL2,-0.474

row,Sequence,seed-corrected z-score
1,UACUCGACCUUCUUUCACC against PPP3CB,0.354
2,UGAGGAACCAGUUCCAAGG against TMEM60,-0.737
3,UCGUUUACAAACAUGAGUC against MPDZ,0.35
4,UUCUGCAAGCUCACUGUCC against TTC7A,-0.896
5,UAAGCGAUCCAUAUCAAAC against PROX1,0.491
6,AAUAAAGACGGAUUUAUUC against HTATIP2,0.204
7,UAUGUACAGAGACACCAGG against MC5R,-2.92
8,ACAGCUAUUAAGAAGAAGU against PTGER3,-0.312
9,UUCGUUUCGUCUCUUCUAG against ESCO1,1.44
10,UUAGGGAAAGGUCCUCCUU against ELK1P1,0.104
11,AAUACUCUCAGUUCGAAUG against TXNDC15,0.939
12,UAAUUGACCAGCUUACUAC against PRAMEF2,1.04
13,UCACUGUCAAACUCGUGCC against ARHGAP33,-2.08
14,UUCGUUGUCUCGAAGGGCU against TRAPPC2L,-2.92
15,UAUUGAUGCUGCAUGACCC against ITGAM,0.677
16,AGGUCUUCAAAUACCGUUG against LACTB2,-2.32
17,UUGGGUAAAAGACAGUUGA against TKT,-0.555
18,UUUAUCGAAAGCAAAAUUG against MTPAP,0.577
19,CAUGGUCUCAGUCAGCAUG against CBY3,-2.21
20,UGCAUGUCGGGAUAGUUGC against GRIN2D,0.123
21,UUUUUCGACAGGAAAGUGU against C5orf60,0.245
22,AAGCUUCUUAACUUCAUUC against RPL14P1,-3.84
23,UCAGGUUCUUUGUCUGACC against IRS1,-1.53

row,Sequence,seed-corrected z-score
1,UAGGAUACAUUGCUGAUGC against CASC1,-0.353
2,UGAUGAGCGAGAAGGUACC against DLL4,1.41
3,UGAGCUCUGAGAAUUGAGG against POM121,0.483
4,AUCUUGUUCCGCAUGGUCU against AMOTL2,0.501
5,UCUGGGUACAAUCUGGUGU against CHCHD10,-2.26
6,UUACACUUCAUUUCCAGAG against WNT11,1.06
7,UAGUUGUCGACGAGCACGC against MUC5AC,-2.79
8,AGUUUAGCUAUGACAAUGG against C2orf66,0.917
9,AGUAUUAUCACGUUAGUGG against NUP88,-0.85
10,UGUGGAUUUUGGAUGCAGC against XKR5,-0.21
11,AAUAUGUCCAGCCCAGCUG against CLIC1,-0.000686
12,AAAGUUUAAGCAACCGUCG against RPS23P8,1.69
13,UGCAUGGUGAUAGUCAGGU against CD7,-0.0598
14,UAAGAAAAAGCGGAGUUCG against FZD7,0.0443
15,UUGUGGUUUAGGGUUUUCU against YBX1,-2.1
16,AUUGCUACUGAUAUAAGCC against DICER1,-0.452
17,UUCCAGAAAAAGCCGCACG against PLD6,-0.608
18,UCUCUAAACAGGUCCCAAG against PDX1,0.0859
19,UGACAUAUGAGUUCGAUGG against ZCCHC17,0.589
20,UAUCUGAAGAUCUAGACUC against ZNF280D,-0.0696
21,AACUCCGUCAGUUCCUUCC against FAM167A,0.463
22,UUGCCUUCCAAGUUCUUUC against TNP2,-0.491
23,AGCAGGAUAAAAACGAUCU against TMC4,0.756

row,Sequence,seed-corrected z-score
1,UACCUUAACCAUCCGAUGC against WDR6,0.132
2,UGCUGAACUAGGGAAGUGC against MAGIX,-0.0881
3,AAUGCUAUAAAAUCCGUGG against C11orf95,0.671
4,UCUCGUUCAGUUAUCUGCC against HECW2,0.826
5,UUCGAUAGUAACAAAGUUC against PCDH9,-2.03
6,UUACUUUUAGUUCAUACAG against SOX1,-0.0466
7,UUGGUAAACAUCUCCAGGC against TRIM63,1.24
8,UUCUUUUGUCCAUACAAUC against TAS2R45,-2.34
9,AAUGAUUGCACUAAUCUUC against IK,-3.4
10,UUCCUUGUUAGCACAGACC against GSR,-0.669
11,UUCUUUGCCUCGCUUAUUC against OLFML2B,0.806
12,UAGUAUCAAAUAUCCAGAC against TMEM60,0.0266
13,UUUGUUACUUUGUCCAUUC against ARMC9,-0.253
14,UUUGUUACAAGCACCUACU against LOC730179,0.536
15,UCUUGACUGACUUUCUUCU against FAM173B,-2.2
16,UGUUAGGUAAGGCUAGGUC against UTS2B,0.63
17,UUAGGUAAUACACUAUUUG against THAP2,0.091
18,UUCCUGAGUUCUUUCGUCC against DYRK1B,-0.484
19,UUCUCGUCGAGGUAGAUUU against ITM2C,0.584
20,UUCUCUUCAACAAGUGACA against C6orf201,-2.08
21,AUCGCAAUAAUUUCAUCUG against NOL8,-0.121
22,UAAUGGGCACGAAUGACGG against ST8SIA3,0.274
23,UAUUAUCAAUGGUCCAGGG against AAGAB,0.496

row,Sequence,seed-corrected z-score
1,UUUGUUUCUACCAUUCCCA against PPIL1,-2.34
2,UUCUCCGUUUCUGUUAUGC against SYCP2L,0.199
3,AUAGGGAGCACUUGGGAGC against C20orf24,-1.49
4,AUUCAUUCUUAUUAAGUGC against GPX5,-0.0754
5,UAUUCUAUUGGGUCACUGG against DYDC2,0.409
6,UUUUUCUCGAUCUGCUUCC against CCDC64,-2.13
7,UUUGGUGCACGUAACUUGG against C6orf203,-2.05
8,UGCAUCUUCUCUUAUGUGC against C16orf90,-1.02
9,UGUCGUAUCUCUCUUCAUC against TNNI3,-0.115
10,UCACGAAGGAGUCUAUUCC against PRTN3,-3.15
11,AAUGUUCCUAUUUAUUUCG against RNF214,-0.629
12,UUAGGUGCACCAGUAAGAG against PEX2,-1.19
13,UUUGCUAUCAGGGAACAUC against SPRR2B,-0.452
14,UAAGUUCUUGUAUCUUCCC against ATP6V1G3,0.313
15,UUGUGGUUCUCGGAUACGC against CDH15,-0.955
16,UAGCUGUUCCUUGUAGUUG against NABP1,0.675
17,AAAACUACCGUUUGUGCAU against RPS27,0.994
18,UUGUCGUUCAGCAAACUCC against ASCC2,-2.07
